# MCF10A rereplic: inducers of DNA re-replication in MCF 10A breast cells | MCF 10A DNA re-replication, Hoechst nuclear intensity, 48 h | AID 624296 | 350,000 tested, 2.9% active | Potency, µM (series often up to 46.1 µM), for the others: at the highest dose activity, positive = re-replication, hits mostly activators; also: % of control where 0% means no effect; nearly all actives have a fitted effect of over 50% in size
# ELG1 DNA repair: inhibitors of ELG1-dependent DNA repair in HEK293T cells; HEK293T ELG1-luciferase reporter, luminescence, 16 h; DNA damage induced by 5-fluorouridine; Potency, µM (top dose mostly 46.1 µM), for inactives: at the top dose activity change, negative = inhibition, usual class: inhibitors; 330,000 tested, 2.3% active; also: % is scaled to controls: 0 for no effect and ±100 for the full control effect; nearly all actives have a fitted effect of over 55% in size
#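 Cells (2,000 per well) received 5-fluorouridine plus test compound or DMSO and were incubated 16 hr at 37 °C, 5% CO2. Luciferase activity was read by luminescence 30 min after ONE-Glo addition; signal suppression marked inhibition of damage-induced ELG1 function.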
# KB-V1 MDR tox: KB-V1 MDR subline cytotoxicity | KB-V1 MDR cells viability, CellTiter-Glo, 72 h | Potency, µM (highest dose often 46.1 µM), most hits filed as cytotoxic | 400,000 tested, 3.4% active | AID 1347076; also: % is scaled to controls: 0 for no effect and ±100 for the full control effect; nearly all actives have a fitted effect of over 60% in size
#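 Compound-treated KB-V1 multidrug-resistant cells, 72 h, 37 degrees C; viability by CellTiter-Glo. Fitted qHTS curves give the values.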
# KB-3-1 tox: KB-3-1 parental cell cytotoxicity; Potency, µM (series often up to 46.1 µM), usual class: cytotoxic; 400,000 tested, 1.4% active; KB-3-1 viability, CellTiter-Glo ATP luminescence, 72 h; also: % is scaled to controls: 0 for no effect and ±100 for the full control effect; nearly all actives have a fitted effect of over 60% in size
#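 Parental KB-3-1 adenocarcinoma cells in phenol-red-free DMEM with 10% FBS were pin-treated with compounds at several concentrations, incubated 72 h at 37 °C, and viability read by CellTiter-Glo luminescence; concentration-effect curves were fitted after normalization.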
# SW480 rerep: inducers of DNA re-replication in SW480 colon cancer cells; SW480 DNA re-replication, Hoechst DNA content imaging, 48 h; Potency, µM (highest dose often 46.1 µM), for inactives: at the highest dose re-replication activation, most hits filed as activators; 340,000 tested, 1.8% active; AID 624297; also: % of control where 0% means no effect; nearly all actives have a fitted effect of over 55% in size
#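 Per well, 250 cells were exposed to pinned compound for 48 hr. Nuclear DNA was visualised with Hoechst (40 min, 37 C) and total object intensity recorded by fluorescence scanning.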
# * hit, by the source's call; i = inactive; ? = inconclusive; / = no result shown; ! = not active in a repeat; [ ] = another dose, or the depositor's remark. Only some compounds are listed: those with a hit (about 8.2% of all), similar ones and a draw of the others. Calls follow the shape of the dose curve; as a rule, active = well fitted curve in the direction sought with a large enough effect; inconclusive = small, poorly fitted or top-dose-only effect, or another doubt; inactive = no such curve, though single readings can be large; an effect the other way counts as inactive or inconclusive. Potency is read from the fitted curve at half-maximal effect.
SMILES,MCF10A rereplic,ELG1 DNA repair,KB-V1 MDR tox,KB-3-1 tox,SW480 rerep
O=c1[nH]c(CSc2nnc(Nc3ccccc3)s2)nc2ccccc12,22%,-3%,i,i,16µM*
Cc1ccc(C(=O)Nc2ccccc2Oc2ccccc2)cc1[N+](=O)[O-],0%,-7%,?,i,3%[9.22 µM]
Cc1nc2[nH]c(=S)n(C)c(=O)c2nc1C,0%,10%,i,i,26µM*
CC(=O)Nc1cccc(-c2ccnc3c2CC(C)(C(=O)NCc2cccs2)O3)c1 (stereo unspecified),/,/,i,3.3µM*,/
O=C1CC(/C=C/c2ccco2)=Nc2ccccc2N1,4%,4%,i,i,6%
Cc1ccc(C(=O)c2cc([N+](=O)[O-])ccc2N2CCCCC2)cc1,?,?,?,i,0.58µM*
CCCc1cc(=O)n2[nH]c(NC(=O)c3ccccc3Cl)nc2n1,/,/,i,i,/
CCN(CC)c1cc(C)c2cc(NC(=O)c3ccccc3OC)ccc2n1,?,?,?,18µM*!,?
CC(=O)Nc1cc(C(=O)N(C)Cc2ccco2)ccc1Sc1ccc(Cl)cc1,?,2%,2.9µM*,i,-34%
CCCOc1ccc(CCCN=C(N)N)cc1Cl,?,13µM*,i,21µM*,21%
Cc1ccccc1NC(=O)C(=Cc1ccc(C(=O)O)cc1)C(=O)Nc1ccccc1C,13µM*,12µM*,?,?,?
O=C(NCc1ccccc1)/C(=C\c1cccc([N+](=O)[O-])c1)NC(=O)c1ccco1,/,/,i,i,/
CCCCCn1c(N2CCN(Cc3ccccc3)CC2)nc2c1c(=O)[nH]c(=O)n2C,4%,16µM*,i,i,0%
OCc1ccc(O)c2ncccc12,?,?,?,?,16µM*
Cc1ccccc1OCC(=O)Nc1ccc(N2CCN(C(=O)c3ccco3)CC2)cc1,0%,21µM*,7.3µM*,?,-2%
CC[C@H](C)[C@H](NC(=O)c1ccc(Cl)cc1)C(=O)OCC(=O)c1c(N)n(C)c(=O)n(C)c1=O,16%,?,i,i,-9%
COc1ccc(CCNC(=O)C2CCN(c3nc4ccccc4nc3C(F)(F)F)CC2)cc1OC,/,/,?,i,/
Cc1ccccc1OCC(=O)Nc1ccc(N2CCN(S(C)(=O)=O)CC2)cc1,9%,-7%,3.7µM*,i,-1%
Cc1ccc(N2CC(C(=O)OCC(=O)Nc3c(C)cccc3C)CC2=O)cc1 (stereo unspecified),/,/,?,i,/
O=C(CSCc1ccccc1)Nc1ccc(S(=O)(=O)N2CCOCC2)cc1,-7%,-1%,i,i,-1%
C#CCN1C(=O)C(O)(CC(=O)c2ccc3c(c2)OCCO3)c2ccccc21 (stereo unspecified),-5%,13%,i,i,-6%
CN(C)S(=O)(=O)c1cccc(NC(=O)c2cncc(Br)c2)c1,?,-19%,15µM*,i,-12%
CCOc1ccc(NC(=O)CN2CCN(C3CCCCC3)C(=O)C2=O)cc1,/,/,i,i,/
CCc1c(C#N)c(SCc2c(C)noc2C)nc2c1C(=O)CC(C)(C)C2,9.2µM*,?,?,i,-5%
O=C(CCl)N1CCN(S(=O)(=O)Cc2ccccc2)CC1,?,9.2µM*,?,23µM*,211%
SMILES,MCF10A rereplic,ELG1 DNA repair,KB-V1 MDR tox,KB-3-1 tox,SW480 rerep
CCC1=NN2C(=N)/C(=C/c3cc(C)n(Cc4ccccc4)c3C)C(=O)N=C2S1,?,-17%,i,i,-2%
COc1cc(OC)cc(C(=O)Nc2ccc(N3CCN(C(=O)c4cccs4)CC3)cc2)c1,18µM*,15µM*,8.2µM*,7.3µM*,?
O=C(Cn1ncc2c3ccccc3n(Cc3ccccc3F)c2c1=O)NCCCN1CCCC1=O,3%,-1%,?,6.5µM*,-24%
CCOc1ccc(-c2nc(N)ncc2-c2ccc(OC)cc2)c(O)c1,-53%,?,7.3µM*,?,?
CCCCN1C(=O)C2(OCCCO2)c2cccc(C)c21,3%,-3%,i,i,-1%
COc1ccc(-c2csc3ncnc(N4CCN(c5ccccc5O)CC4)c23)cc1,?,?,i,i,17%
O=c1[nH]nnc2c1ncn2C1OC(CO)C(O)C1O (stereo unspecified),/,/,i,?,/
COc1ccc(-c2ccc(=O)n(CC(=O)Nc3ccc(N(C)C)cc3)n2)cc1,/,/,i,i,/
CCN1C[C@@H]2[C@@H]3C(=O)N(C)C(=O)[C@@H]3[C@](Cc3ccccc3)(C(=O)OC)N2C1=NCc1ccccc1,1%,/,i,i,3%
COc1ccccc1NS(=O)(=O)c1cccc(C(=O)N/N=C/c2ccc([N+](=O)[O-])o2)c1,21µM*,?,?,?,13µM*
COC(=O)N1C(=O)[C@@](c2ccccc2)(C2CCCCC2)N1C(=O)OC,15µM*,0%,i,i,-15%[9.22 µM]
Cc1ccn(-c2ccc(NC(=O)c3cccs3)cc2)n1,?,?,12µM*,21µM*,-3%
Cc1cc(/C=C2\C(=N)N3N=C(c4ccco4)SC3=NC2=O)c(C)n1Cc1ccccc1,21µM*,-13%,i,?,-1%
Cc1cccc(-c2noc(CCCC(=O)N3CCOCC3)n2)c1,3%,12%,21µM*,i,-8%
Cc1cccc(C)c1NC(=O)CN(C)c1ccc(C(F)(F)F)cn1,1%,-2%,i,i,12µM*
O=C(NCCn1cc(SCc2ccccc2Cl)c2ccccc21)c1cccs1,/,/,?,i,/
COc1ccc2nc(SCC(C)=O)c(C#N)cc2c1,4%,?,i,i,-6%
CCOC(=O)c1c(NC(=O)CSc2cn(CCNC(=O)c3ccccc3OC)c3ccccc23)sc2c1CCC2,/,/,i,i,/
Cc1ccccc1N=Cc1c(O)n(-c2nccs2)c(=O)c2ccccc12,30%,21µM*,i,i,-5%
Cc1ccc(C(=O)N2CCCC(N3CCN(c4cccc(C(F)(F)F)c4)CC3)C2)s1 (stereo unspecified),5%,?,i,?,-17%
Cc1cc(C(=O)N2CCC2(C)C(=O)NS(=O)(=O)c2cccc(OC(F)F)c2)nn1C (stereo unspecified),/,/,i,i,/
CCN(CC)S(=O)(=O)c1ccc(N2CCOCC2)c(NC(=O)c2cc3ccccc3o2)c1,/,/,i,i,/
O=S(=O)(c1ccc(Br)cc1)N1CCN(c2cc(-c3ccccc3)nc3ncnn23)CC1,24%,?,13µM*,?,-2%
FC(F)Sc1ccc(NC(=S)NC(c2ccccc2)c2ccccc2)cc1,3.7µM*,-8%,?,?,?
CCCCc1c(C)[nH]c2c(OC)cccc2c1=S,/,/,i,i,/
Cc1ccnc(N=O)c1,-40%,?,i,i,-1%
O=C(CC1Sc2ccccc2NC1=O)OC(C(=O)NCCc1ccccc1)c1cccnc1 (stereo unspecified),0%,-3%,?,i,-25%
